Eight compounds from PubChem BioAssay (Tox21) can be followed below.

Experiment [1] is described as follows: qHTS assay for small molecule agonists of the p53 signaling pathway - cell viability (AID 651633; calls by dose curve; also: nearly all actives have a fitted effect of over 30% in size; also: potency is read from the fitted curve at half-maximal effect). The procedure, abridged: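 p53RE-bla cells, seeded at 4,000 per well and rested 5 h at 37 C/5% CO2, received compounds in DMSO for 16 h at 37 C. CellTiter-Glo was then added, and luminescence was read after 30 min at room temperature to gauge cytotoxicity.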
Experiment [2] can be described thus: qHTS assay for small molecules that induce genotoxicity in human embryonic kidney cells expressing luciferase-tagged ATAD5 - cell viability (AID 651634; calls by dose curve; also: nearly all actives have a fitted effect of over 25% in size; also: potency is read from the fitted curve at half-maximal effect). In short, it runs like this: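 HEK293T cells carrying luciferase-tagged ATAD5, 2,000 cells/well, exposed to compound for 15.5 hr at 37C. Viability read as live-cell protease activity by CellTiter-Fluor fluorescence after 30 min at 37C.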
In general terms: Quantitative high-throughput screening tests each substance at several concentrations.

Experiment [3] can be described thus: qHTS assay to test for compound auto fluorescence at 590 nm (red) in HepG2 cells (AID 720674). The procedure, abridged: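 Rose Bengal sodium served as the red fluorophore standard. HepG2 monolayers (overnight attachment, MEM with 10% FBS) were exposed to test compounds for 1 hr at 37 C and read at Ex 540/Em 590 nm.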
Experiment [4] in a line: qHTS assay to test for compound auto fluorescence at 535 nm (green) in HepG2 cells (AID 720675).
Experiment [5] is described as follows: qHTS assay to test for compound auto fluorescence at 460 nm (blue) in HEK293 cells (AID 720678). The procedure, abridged:
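Measured: blue fluorescence (Ex 405/Em 460 nm) of compound-treated HEK293 cells, incubated overnight at 37C with 5% CO2 and scaled to triamterene equivalents.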

Experiment [6] is described as follows: qHTS assay to test for compound auto fluorescence at 590 nm (red) in HEK293 cells (AID 720679). The procedure, abridged:
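Using HEK293 cells at 2,000 per well, the screen added 23 nL of each compound after cell attachment and incubated overnight (37C, 5% CO2). The plate reader then captured red-label fluorescence, Ex/Em 540/590nm.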

Experiment [7] is described as follows: qHTS assay to test for compound auto fluorescence at 535 nm (green) in HEK293 cells (AID 720680).
Experiment [8] in a line: qHTS assay to test for compound auto fluorescence at 460 nm (blue) in HEK293 cell free culture (AID 720681). The procedure, abridged: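 Test compounds were pinned into cell-free culture medium (DMEM with 10% FBS) and fluorescence was read directly at Ex/Em 405/460 nm. Signals were expressed as fluorescence equivalents of triamterene, with DMSO vehicle as control.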
Experiment [9] is described as follows: qHTS assay to test for compound auto fluorescence at 535 nm (green) in HEK293 cell free culture (AID 720682). In short, it runs like this: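 Intrinsic compound fluorescence is measured in culture medium containing 10% FBS, with excitation at 485 nm and detection at 535 nm, referenced to fluorescein.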
A short description of experiment [10]: qHTS assay to test for compound auto fluorescence at 590 nm (red) in HEK293 cell free culture (AID 720683). In short, it runs like this:
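Tox21 10K library compounds were pinned into cell-free DMEM with 10% FBS and fluorescence was read at excitation 540 nm. Activity is expressed as Rose Bengal sodium equivalency.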

A short description of experiment [11]: qHTS assay to test for compound auto fluorescence at 590 nm (red) in HepG2 cell free culture (AID 720684). In short, it runs like this: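 Red fluorescence (540 nm excitation, 590 nm emission) was measured after compound transfer into cell-free MEM supplemented with 10% FBS. Values are equivalencies against Rose Bengal sodium.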
The nature of experiment [12]: qHTS assay to test for compound auto fluorescence at 460 nm (blue) in HepG2 cell free culture (AID 720685). The procedure, abridged:
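Compound (23 nL) or DMSO pinned into cell-free MEM with 10% FBS; blue fluorescence read at 405/460 nm excitation/emission, expressed as auto-fluorescence equivalency to triamterene.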

Experiment [13] can be described thus: qHTS assay to test for compound auto fluorescence at 535 nm (green) in HepG2 cell free culture (AID 720686).
Experiment [14] is described as follows: qHTS assay to test for compound auto fluorescence at 460 nm (blue) in HepG2 cells (AID 720687). In short, it runs like this: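 Cells (2,000/well in MEM with 10% FBS) attached overnight at 37 C, then were exposed to compound or DMSO for 1 hr at 37 C, 5% CO2. Fluorescence read at Ex/Em 405/460 nm, expressed as triamterene-equivalent signal.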
The nature of experiment [15]: qHTS assay for small molecules that induce genotoxicity in human embryonic kidney cells expressing luciferase-tagged ATAD5 (AID 651632). Also: nearly all actives have a fitted effect of over 15% in size. In short, it runs like this: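 HEK293T cells carrying luciferase-tagged ATAD5 were given compound or DMSO vehicle and incubated 16 hr at 37C, 5% CO2. Luciferase activity was read after 30 min at room temperature with Amplite; a rise signals genotoxic stress.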

Experiment [16] has as its target Glucocorticoid receptor (Homo sapiens) (UniProt P04150). Put plainly: qHTS assay to identify small molecule agonists of the glucocorticoid receptor (GR) signaling pathway (AID 720691; active = well fitted activation curve with a large enough effect in the signal ratio in the repeat runs, not every such curve was filed as active; inconclusive = weak or mixed curves, or effect the other way; inactive = no such curve, though single readings can be large or run the other way; the % refers to the signal ratio; also: potency is read from the fitted curve at half-maximal effect). In short, it runs like this:
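GR-bla HeLa cells carrying a GRE-driven beta-lactamase reporter, exposed to compounds for 18 h at 37 C. Reporter activation read as fluorescence after 2 h with LiveBLAzer B/G FRET substrate at room temperature.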

For experiment [17] the target is unchanged. Briefly: qHTS assay to identify small molecule antagonists of the glucocorticoid receptor (GR) signaling pathway (AID 720692; active = well fitted inhibition curve with a large enough effect in the signal ratio in the repeat runs, not every such curve was filed as active; inconclusive = weak or mixed curves, or effect the other way; inactive = no such curve, though single readings can be large or run the other way; the % refers to the signal ratio). The procedure, abridged: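 GR-bla HeLa cells carrying a GRE-driven beta-lactamase reporter received compound after 4 h plating, then dexamethasone (5 nM final). After 18 h at 37C, the FRET substrate was loaded for 2 h at room temperature and fluorescence read.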

Experiment [18] is described as follows: qHTS assay for small molecule disruptors of the mitochondrial membrane potential - cell viability (AID 720634; calls by dose curve;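 also: human HepG2 liver cancer cells; series mostly up to about 83 µM; nearly all actives have a fitted effect of over 20% in size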). The procedure, abridged: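 HepG2 cells, 2,000 per well, attached overnight, then treated 1 hr at 37 C, 5% CO2. Viability read as ATP by CellTiter-Glo luminescence after 30 min at room temperature. Read in the same wells as the m-MPI membrane-potential dye assay.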

A short description of experiment [19]: qHTS assay for small molecule disruptors of the mitochondrial membrane potential (AID 720635). The procedure, abridged:
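HepG2 cells (2,000/well) attached overnight at 37C, then took compound for 1 hr at 37C, 5% CO2. Mito-MPS dye was added for 30 min; fluorescence was read at 490/535 nm (monomers) and 540/590 nm (aggregates).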

Values joined by “and” are separate entries in the source; they are usually repeats but may differ in a detail not shown here. Identical values can stand only once. Unmarked numbers belong to inactive results. Active and inactive are the calls of the source. Unless noted, calls follow the shape of the dose curve; as a rule, active = well fitted curve in the direction sought with a large enough effect in the repeat runs; inconclusive = weak or mixed curves; inactive = no such curve, though single readings can be large; an effect the other way counts as inactive or inconclusive.

Chain of Glucocorticoid receptor (Homo sapiens) (P04150 whole entry, looked up): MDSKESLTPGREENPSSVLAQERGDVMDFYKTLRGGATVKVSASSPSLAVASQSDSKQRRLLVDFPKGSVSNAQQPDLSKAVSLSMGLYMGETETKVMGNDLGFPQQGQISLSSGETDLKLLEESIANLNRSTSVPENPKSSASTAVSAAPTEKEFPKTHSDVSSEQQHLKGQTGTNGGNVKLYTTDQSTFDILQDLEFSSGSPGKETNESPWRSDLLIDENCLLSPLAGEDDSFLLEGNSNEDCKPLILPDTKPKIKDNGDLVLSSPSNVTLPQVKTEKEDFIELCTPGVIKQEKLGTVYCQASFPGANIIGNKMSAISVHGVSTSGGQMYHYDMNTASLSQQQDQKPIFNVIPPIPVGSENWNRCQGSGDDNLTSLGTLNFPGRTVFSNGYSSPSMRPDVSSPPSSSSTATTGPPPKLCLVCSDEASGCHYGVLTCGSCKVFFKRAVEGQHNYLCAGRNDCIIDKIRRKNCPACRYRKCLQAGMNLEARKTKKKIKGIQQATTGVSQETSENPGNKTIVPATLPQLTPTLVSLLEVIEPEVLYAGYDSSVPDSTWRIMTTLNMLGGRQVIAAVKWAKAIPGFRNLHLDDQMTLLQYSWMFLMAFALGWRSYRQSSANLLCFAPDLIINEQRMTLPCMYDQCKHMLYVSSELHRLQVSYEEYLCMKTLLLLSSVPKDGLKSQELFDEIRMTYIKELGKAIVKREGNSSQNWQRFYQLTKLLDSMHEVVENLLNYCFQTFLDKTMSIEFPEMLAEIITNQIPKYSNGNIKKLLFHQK

Regarding `CC1(C)[C@H](C(=O)O[C@H](C#N)c2cccc(Oc3ccccc3)c2)[C@@H]1C=C(Br)Br`, the Potency entry in experiment [1] and in experiment [2] was “inactive” throughout. Moreover, the outcome in experiment [3], in experiment [4], in experiment [5], in [6], in experiment [7] and in experiment [8] was inactive. The call in experiment [9], in [10], in experiment [11], in [12], in experiment [13] and in [14] was inactive.
Take `O=C(O)C(F)(F)C(F)(F)C(F)(F)C(F)(F)C(F)(F)C(F)(F)C(F)(F)C(F)(F)F`: the Potency entry in experiment [15], in experiment [16] and in experiment [17] was “inactive” each time. In [1], the Potency is 61.1 µM (active). Also, the result in [3], in experiment [4], in experiment [5], in experiment [6], in experiment [7] and in [8] was inactive. Moreover, the compound was classed as inactive in [9], in experiment [10], in [11], in experiment [12], in [13] and in experiment [14].
With `CC(C)c1ccc(NC(=O)N(C)C)cc1`, the Potency entry in experiment [15], in experiment [2] and in experiment [17] was “inactive” in each case. Moreover, the compound was classed as inactive in experiment [3], in experiment [4], in experiment [5], in [6], in experiment [7] and in experiment [8]. Moreover, the compound was classed as inactive in experiment [9], in experiment [11], in experiment [12], in [13] and in [14].
`C=CCN1C[C@H](C)N([C@H](c2ccc(C(=O)N(CC)CC)cc2)c2cccc(OC)c2)C[C@H]1C`: the Potency result in experiment [15], in experiment [2], in [18], in experiment [19], in [16] and in experiment [17] was “inactive” in each case. Besides, the outcome in [3], in experiment [5], in experiment [6], in experiment [7], in experiment [8] and in [9] was inactive. The result in experiment [11], in experiment [12], in experiment [13] and in experiment [14] was inactive.
Consider `CN1C(=O)CN=C(c2ccccc2)c2cc([N+](=O)[O-])ccc21`, for which the Potency result in [1] was “inactive”. For the same compound, the result in [3], in [4], in experiment [5], in experiment [6], in experiment [7] and in experiment [8] was inactive. The outcome in experiment [9], in [10], in experiment [11], in experiment [12], in experiment [13] and in [14] was inactive. The Potency in [16] was 0.338 µM [inconclusive] (active).
As for `[Cl-].[Cl-].[Hg+2]`, the Potency in experiment [2] was 5.31 µM (active) and 30.5 µM (active) and 61.1 µM (active). The outcome in experiment [3], in [4], in [5], in experiment [6], in experiment [7] and in [8] was inactive. Besides, the compound was classed as inactive in experiment [9], in experiment [10], in [11], in experiment [12], in experiment [13] and in experiment [14].
For the compound `C=CC(=O)OCC`, the Potency result in [15], in [1], in experiment [18] and in experiment [17] was “inactive” throughout. Moreover, the compound was classed as inactive in experiment [3], in experiment [4], in experiment [5], in experiment [6], in [7] and in [8]. Moreover, the outcome in [9], in [11], in experiment [12], in experiment [13] and in experiment [14] was inactive.
Regarding `O=C(O)COc1cc(Cl)c(Cl)cc1Cl`, the Potency entry in experiment [15], in experiment [1], in experiment [16] and in experiment [17] was “inactive” throughout. Also, the compound was classed as inactive in [3], in experiment [4], in experiment [5], in experiment [6], in experiment [7] and in experiment [8]. Also, the compound was called inactive in [9], in [10], in [11], in [12], in experiment [13] and in experiment [14].
